A selection: hits, their analogues and other compounds. The true share with any hit is near 3.1%.
PLK1 PBD block: qHTS for Inhibitors of PLK1-PDB (polo-like kinase 1 - polo-box domain): Primary Screen | Serine/threonine-protein kinase PLK1 (Homo sapiens), P53350 | Plk1 PBD binding of FITC phosphopeptide, fluorescence polarization | Potency, µM, most hits filed as inhibitors | hit rate 2.8% among 360,000; also: series mostly up to about 57 µM; nearly all actives have a fitted effect of over 65% in size
Target sequence (P53350 whole entry, looked up, the tested form may be a part): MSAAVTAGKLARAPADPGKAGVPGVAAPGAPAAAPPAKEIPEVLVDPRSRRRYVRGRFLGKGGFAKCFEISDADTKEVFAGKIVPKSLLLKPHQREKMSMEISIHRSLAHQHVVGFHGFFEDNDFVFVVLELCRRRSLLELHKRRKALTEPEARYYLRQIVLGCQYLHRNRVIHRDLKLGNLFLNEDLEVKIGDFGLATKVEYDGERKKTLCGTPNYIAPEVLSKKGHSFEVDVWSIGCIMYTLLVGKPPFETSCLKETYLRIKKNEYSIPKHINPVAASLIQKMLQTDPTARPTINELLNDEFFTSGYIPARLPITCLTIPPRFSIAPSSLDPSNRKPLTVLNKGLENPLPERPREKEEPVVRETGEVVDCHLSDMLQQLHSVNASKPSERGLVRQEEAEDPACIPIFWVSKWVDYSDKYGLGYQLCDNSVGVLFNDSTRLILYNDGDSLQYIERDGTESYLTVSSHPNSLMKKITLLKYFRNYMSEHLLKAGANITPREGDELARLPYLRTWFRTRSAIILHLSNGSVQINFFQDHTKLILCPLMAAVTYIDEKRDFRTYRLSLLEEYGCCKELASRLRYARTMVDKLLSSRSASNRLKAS
PI4K2A inh: qHTS for small molecular inhibitors of PI4K2A. hit rate 0.13% among 420,000. purified PI4K2A, ADP-Glo luminescence, 1 h; stronger effect = lower value. activity change, negative = inhibition, % at 76.9 µM. Phosphatidylinositol 4-kinase type 2-alpha (Homo sapiens), Q9BTU6. AID 1346378, 2018; in the data active = activity change below about -50%; inconclusive = mostly about -30% to -49%
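ADP-Glo luminescence measured ADP generated by PI4K2A enzyme (4 ug/mL before mixing) with 1.2 mM PI substrate (pre-mix) and 300 microM ATP (pre-mix). Tris pH7.5 buffer with MgCl2, Triton X-100; 1 h reaction at ambient temperature.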
GLS inh: qHTS for Inhibitors of Glutaminase (GLS). Glutaminase kidney isoform, mitochondrial (Homo sapiens), O94925. GLS enzymatic activity, qHTS titration. Potency, µM (titrated, usually from 45.5 µM), actives largely listed as inhibitors. hit rate 0.21% among 410,000
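hKGA in 45 mM KH2PO4 pH 8.2, 0.02% Tween-20 with pin-transferred compounds; 1 mM L-glutamine (stock) plus glutamate oxidase/HRP/Amplex Red coupling added. Fluorescence read initially and after 30 min at RT.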
VDR inhibitor: Inhibitors of the vitamin D receptor (VDR): qHTS | Vitamin D3 receptor (Homo sapiens), P11473 | VDR-SRC2-3 peptide fluorescence polarization, 2 h | Potency, µM, most hits filed as inhibitors | hit rate 0.93% among 400,000 | AID 504847, 2011
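Inhibition of the VDR/SRC2-3 peptide interaction is quantified by fluorescence polarization. Compounds (23 nl, pintool) incubate with the reagents for 2 hours at ambient room temperature.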
KAT2A inh: qHTS Assay for Inhibitors of GCN5L2. GCN5L2 HAT assay, ThioGlo1 CoA-SH fluorescence. Potency, µM (top dose mostly 58.9 µM), usual class: inhibitors. Histone acetyltransferase KAT2A (Homo sapiens), Q92830. hit rate 0.21% among 390,000
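Fluorescence readout, Ex340nm/Em540nm: ThioGlo1 (50uM final) reacts with free CoA thiol released as 20nM GCN5L2 acetylates H3(1-25) peptide (75uM) using acetyl-CoA (70uM). Compound and enzyme sat 15 min beforehand; 20 min room-temperature reaction.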
Each line names hits and unclear results; the compound was inactive in the other large screens; ! = a repeat was not active. Unless noted, calls follow the shape of the dose curve; as a rule, active = well fitted curve in the direction sought with a large enough effect; inconclusive = small, poorly fitted or top-dose-only effect, or another doubt; inactive = no such curve, though single readings can be large; an effect the other way counts as inactive or inconclusive.

CCCCCn1c(=O)c(C(=O)Nc2cnccn2)c(O)c2ccccc21	PLK1 PBD block 21µM
O=C(Nc1ccc(F)cc1)c1c(O)c2c(n(Cc3ccccc3)c1=O)CCCC2	PLK1 PBD block 27µM
COCCCn1c(N)c(C(=O)OCCOC)c2nc3ccccc3nc21	KAT2A inh inconclusive
COc1ccc(OC)c(C2C(C#N)=C(N)Oc3c2c(C)nn3-c2ccc(C)cc2)c1 (centres undefined)	PLK1 PBD block 30µM
Cc1ccc(-n2c(C)cc(/C=C3/C(=O)NC(=O)N(Cc4ccco4)C3=O)c2C)cc1	PLK1 PBD block inconclusive
NC(N)=NCCCCCCCCCCN=C(N)N	none (no result: PLK1 PBD block, PI4K2A inh, GLS inh)
C=C(C)[C@H]1CN[C@H](C(=O)O)[C@H]1CC(=O)O	KAT2A inh 32µM!
CN(C)c1ccc(C(=O)c2ccc(N(C)C)cc2)cc1	none
CC(C)CCNC(=O)c1c(N)n(Cc2ccc3c(c2)OCO3)c2nc3ccccc3nc12	VDR inhibitor 89µM
CCCSc1cc(OC)c(CCN)cc1OC	none (no result: PLK1 PBD block, PI4K2A inh, VDR inhibitor, KAT2A inh)
S=C1Nc2ccccc2Sc2ccccc21	PLK1 PBD block 27µM
COc1ccc(OCc2nnc(SCC(=O)NCC3CCCO3)n2N)cc1 (centres undefined)	PLK1 PBD block 17µM, VDR inhibitor inconclusive
COc1cc2c(cc1OC)-c1c(OC)c(OC)cc3c1[C@H](C2)N(C)CC3	PI4K2A inh inconclusive
CC(C)Oc1cc(-n2nc(C(C)(C)C)oc2=O)c(Cl)cc1Cl	none (no result: PLK1 PBD block, PI4K2A inh, GLS inh)
Oc1ccc(Cl)cc1Sc1cc(Cl)ccc1O	PLK1 PBD block inconclusive (no result: KAT2A inh)
CSc1ccccc1NP1(=O)OCC(C)([N+](=O)[O-])CO1 (centres undefined)	none (no result: KAT2A inh)
CC1([N+](=O)[O-])COP(=O)(Nc2ccc(Cl)cc2)OC1 (centres undefined)	VDR inhibitor 89µM (no result: KAT2A inh)
Cc1nn(CCC#N)c2c1P(=S)(N1CCCC1)OC(c1ccc(F)cc1)=N2 (centres undefined)	PLK1 PBD block 13µM, GLS inh inconclusive, VDR inhibitor 25µM
F[Si-2](F)(F)(F)(F)F	KAT2A inh inconclusive (no result: PLK1 PBD block, PI4K2A inh)
Cc1ccc(OCCn2cccc2/C=C2/C(=O)NC(=O)N(Cc3ccco3)C2=O)cc1	PLK1 PBD block 2.7µM, PI4K2A inh inconclusive
Cc1c(Cl)cccc1N1C(=O)NC(=O)/C(=C\c2cc(C)n(-c3cccc(C(=O)O)c3C)c2C)C1=O	PLK1 PBD block 27µM
O=C1CN(C(=O)COC(=O)Cc2ccccc2)c2ccccc2N1	PLK1 PBD block 30µM
O=[N+]([O-])/N=C1\NCCN1Cc1ccc(Cl)nc1	none (no result: PLK1 PBD block, GLS inh, VDR inhibitor, KAT2A inh)
Cc1ccccc1-n1c(C)cc(/C=C2/C(=O)NC(=O)N(Cc3ccco3)C2=O)c1C	none
O=C(O)c1ccc(Cl)nc1	PLK1 PBD block 19µM
CCC1/C=C/C=CCC(C)C(O)[C@@](C)(O)C(=O)C(C)C(O)C(C)C(=O)C(C)C(O)C(C)C=CC(=O)O[C@H]2C(C)C(CC1)O[C@]1(CCC(C)C(CC(C)O)O1)C2C (some centres undefined)	none (no result: PLK1 PBD block, PI4K2A inh, GLS inh)
C[C@@H]1C[C@@H]2[C@H]([C@H]3C=C(COC(=O)c4ccccc4)[C@@H](O)[C@]4(O)[C@@H](O)C(OC(=O)c5ccccc5)=C[C@@]14C3=O)C2(C)C	none (no result: PLK1 PBD block, PI4K2A inh, GLS inh)
Cc1cc(/C=C2\C(=O)NC(=O)N(c3ccc(Cl)cc3)C2=O)c(C)n1-c1sc2c(c1C#N)CCCC2	PLK1 PBD block 1.2µM, VDR inhibitor inconclusive
CC1=C(C(=O)O)N2C(=O)[C@@H](NC(=O)CCCC(=O)O)[C@H]2SC1	none
CCOC(=O)c1c(-n2c(C)cc(/C=C3\C(=O)NC(=O)N(C)C3=O)c2C)sc2c1CCCC2	PLK1 PBD block 2.7µM, VDR inhibitor inconclusive
O=[N+]([O-])c1ccc(N2CCCC2)c2ncccc12	none
COc1cc2c(cc1OC)-c1c(OC)c(OC)c(C=O)c3c1[C@H](C2)N(C)CC3	VDR inhibitor 8.9µM (no result: PLK1 PBD block, PI4K2A inh, GLS inh)
CCOC(=O)C1=Nc2ccccc2/C1=C\c1c(O)n(C)c(=O)n(C)c1=O	PLK1 PBD block 13µM, PI4K2A inh inconclusive, VDR inhibitor inconclusive
CNC(=O)Oc1cccc2ccccc12	VDR inhibitor 14µM!, KAT2A inh inconclusive
CCCCCCCCCCCCCC(=O)O[C@@H]1[C@@H](C)[C@@]2(O)[C@H](C=C(CO)C[C@]3(O)C(=O)C(C)=C[C@@H]23)[C@@H]2C(C)(C)C12OC(C)=O (some centres undefined)	none (no result: PLK1 PBD block, PI4K2A inh, GLS inh)
Cc1nn(-c2ccccc2)c2c1C(c1ccc(F)cc1F)C(C#N)=C(N)O2 (centres undefined)	PLK1 PBD block 21µM, VDR inhibitor inconclusive
Nc1ccc2c3c(cccc13)-c1ccccc1-2	PLK1 PBD block 9.5µM, GLS inh inconclusive (no result: KAT2A inh)
COc1cccc(-c2nc3c(C#N)c[nH]n3c2NC2CCCCC2)c1OC	GLS inh inconclusive (no result: PLK1 PBD block)
Cc1nn(Cc2ccccc2)c2c1C(c1ccco1)C(C#N)=C(N)O2 (centres undefined)	PLK1 PBD block inconclusive, KAT2A inh inconclusive
CC(=O)OC[C@H](N)C(=O)c1ccccc1	none (no result: PLK1 PBD block, PI4K2A inh, GLS inh, VDR inhibitor)
CC1(C)C(=O)C=C[C@@]2(C)C1=C(O)C(=O)[C@@]1(C)C2CC[C@@]2(C)C(c3ccoc3)C[C@H]3O[C@@]321 (some centres undefined)	VDR inhibitor 7.9µM (no result: PLK1 PBD block, PI4K2A inh, GLS inh)
C=CCN1C(=O)/C(=C/c2cc(C)n(-c3cccnc3)c2C)C(=O)NC1=S	PLK1 PBD block 1.5µM, GLS inh inconclusive
[Cl-].[Cl-].[Hg+2]	VDR inhibitor 2.5µM, KAT2A inh 0.14µM (no result: PLK1 PBD block, PI4K2A inh)
CCC(C)N1C(=O)/C(=C\c2cnc(N(C)C)nc2)C(=O)NC1=S (centres undefined)	PLK1 PBD block 6.7µM, GLS inh inconclusive, VDR inhibitor 45µM
C[N+]1(CCF)[C@@H]2CC[C@H]1CC(OC(=O)C(O)(c1ccccc1)c1ccccc1)C2 (some centres undefined)	none (no result: PLK1 PBD block, GLS inh, VDR inhibitor, KAT2A inh)
CC(=O)N1CCN(Cc2ccc(Cl)nc2)CC1	none
Nc1c(Cl)c(Cl)c(Cl)c(Cl)c1Cl	none (no result: PLK1 PBD block, VDR inhibitor, KAT2A inh)
Cn1cccc1/C=C1\C(=O)NC(=O)N(Cc2ccco2)C1=O	PLK1 PBD block 24µM, GLS inh inconclusive
CCCCNC(=O)c1c(N)n(CCCOC)c2nc3ccccc3nc12	PI4K2A inh -58, VDR inhibitor 50µM
CCCCCn1c(NC(=O)c2ccco2)c(C(=O)OCC)c2nc3ccccc3nc21	PLK1 PBD block inconclusive, PI4K2A inh inconclusive, VDR inhibitor 5µM

Source: PubChem BioAssay
